# Data as given in PubChem BioAssay AID602233 (National Center for Advancing Translational Sciences (NCATS), 2012).
# About 170 (0.045%) of roughly 380,000 compounds were called active. The list comes from a sample in which actives are over-represented; it also holds similar structures and randomly drawn compounds. A number with no mark means an inactive call. Calls come from the whole dose curve; as a rule, active = well fitted inhibition curve with a large enough effect; inconclusive = small, poorly fitted or top-dose-only effect; inactive = no such curve, though single readings can be large or run the other way.
# Target: Phosphoglycerate kinase, glycosomal (Trypanosoma brucei brucei) (UniProt P07378)
# Sequence (P07378 whole entry, looked up): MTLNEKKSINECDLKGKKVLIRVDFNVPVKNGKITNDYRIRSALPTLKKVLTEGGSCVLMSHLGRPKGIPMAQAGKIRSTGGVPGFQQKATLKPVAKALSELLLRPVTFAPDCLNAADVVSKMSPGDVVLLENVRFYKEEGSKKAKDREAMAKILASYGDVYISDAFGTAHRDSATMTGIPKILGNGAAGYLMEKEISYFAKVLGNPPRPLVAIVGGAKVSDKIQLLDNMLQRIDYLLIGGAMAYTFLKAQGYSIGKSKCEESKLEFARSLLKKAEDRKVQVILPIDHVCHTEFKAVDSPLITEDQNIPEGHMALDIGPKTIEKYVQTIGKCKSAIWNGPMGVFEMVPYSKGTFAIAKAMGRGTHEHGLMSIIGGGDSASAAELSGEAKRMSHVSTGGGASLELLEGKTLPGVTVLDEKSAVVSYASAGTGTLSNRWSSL
# Assay: qHTS Assay to Find Inhibitors of Phosphoglycerate Kinase; note: nearly all actives have a fitted effect of over 60% in size
# Details: PGK/GAPDH coupled, Kinase-Glo luminescence, 60 min; series mostly up to 57.5 µM; activity change, negative = inhibition: at the top concentration
# Source text: Several species of the Trypanosomatidae family of parasitic protozoans cause a spectrum of diseases throughout the tropical and subtropical world. Sleeping sickness, caused by two subspecies of Trypanosoma brucei, is endemic to areas of sub-Saharan Africa, while Chagas disease, a manifestation of Trypanosoma cruzi infection, is prevalent throughout Central and South America. In addition, many species of Leishmania are responsible for a range of cutaneous and visceral diseases, causing ulcers, destructive lesions and kalaazar, a lethal infection of the viscera. Collectively, these organisms infect 30 million people worldwide (~500 million live in endemic areas), and account for ~130,000 deaths annually. Given their debilitating and prevalent nature, trypanosomatid parasites impose a heavy medical, economic and social burden on entire populations, primarily in the developing world. The problem is further exacerbated by the fact that existing treatments have progressed little in the past 50 years, and current drugs show high toxicity and poor efficacy. […] Blood-stream stages of T. brucei are entirely dependent on glycolysis as a source of ATP, and the tricarboxylic acid cycle and oxidative phosphorylation are both repressed. Glycolysis in axenically cultured T. cruzi, representing the intracellular pathogenic stage, is also essential for these parasites. […] Previous studies have shown that the glycolytic enzyme, phosphoglycerate kinase (PGK), is a viable target for drugs to kill these parasites. […] NIH Molecular Libraries Probe Production Network [MLPCN] NIH Chemical Genomics Center [NCGC] MLPCN Grant: R03 MH093212 PI Name: Malcolm Walkinshaw, University of Edinburgh
# 3ul of substrate/PGK buffer (columns 1,2,5-48) are dispensed into Greiner white solid bottom 1536-well assay plates; columns 3-4 receive only TEA buffer as 0x PGK controls. Compounds are then transferred via Kalypsys pin tool equipped with 1536-pin array (10nl slotted pins, V&P Scientific, San Diego, CA). Following addition of compound, 1ul of GAPDH (100nM final concentration, all columns) is added to initiate the reaction (this upstream coupling enzyme is necessary for in-well production of PGK substrate, 1,3-bisphosphoglycerate (1,3-BPG), which is unstable and not commercially available). The plates are then incubated at room temperature for 60 minutes. Kinase-Glo Plus reagent is added (2ul) and plates incubated for 10 minutes, before being transferred to a ViewLux high-throughput CCD imager (PerkinElmer) wherein single end-point measurements of luminescence are acquired using a clear filter. All reagents are diluted in an assay buffer consisting of 100mM TEA (pH 7.6), 5mM MgCl2 and 0.01% Tween-20.
# % is set by controls: 0 for no effect and ±100 for the full control effect; potency is the fitted concentration of half-maximal effect.
Compound,"activity change, negative = inhibition [%]",outcome,Potency
Cc1ccc(OCCSc2nc(-c3cccs3)nc3cc(=O)[nH]n23)cc1Cl,-19.6,,
COc1ccc(-c2cn3c(n2)sc2cc(C(=O)Nc4ccc(F)cc4)ccc23)cc1,-9.23,,
O=C(c1cnn(-c2ccc(F)cc2)c1-n1cccc1)N1CCN(c2ccc(F)cc2)CC1,1.01,,
Cc1cc(C)c(NC(=O)c2cc3sc(Cl)cc3n2C)c(C)c1,5.73,,
CCOc1ccccc1CNCc1c(C(=O)O)c(C)n(Cc2ccc(C)cc2)c1C,-6.39,,
COc1ccc(NC(=O)CCNS(=O)(=O)c2ccc3c(c2)CCCC(=O)N3)cc1Cl,0.351,,
O=C(CSc1nc2ccccc2nc1Cc1ccccc1)N1CCCCC1,-9.31,,
COc1ccc(OC)c2sc(N3CCN(C(=O)C4COc5ccccc5O4)CC3)nc12 (stereo not drawn),0.972,,
COc1ccc(C(=O)N2CCC(c3nc4ccccc4o3)CC2)cc1,3.31,,
COc1ccc(CCNc2ncnc3onc(-c4ccc(Cl)cc4)c23)c(OC)c1,-1.45,,
Cc1cc(C)cc(NC(=O)CSc2oc(-c3ccccc3)nc2S(=O)(=O)c2ccc(Cl)cc2)c1,,inactive,
Nc1ccc2nc3c(=O)[nH]c(=S)[nH]c3nc2c1,,,2.51 µM (active)
COC(=O)c1ccccc1NC(=O)c1cc(-c2ccccc2O)no1,0.223,,
COc1ccccc1CNC(=O)CCn1c(=O)c2ccccc2n(CC(=O)Nc2ccc(Br)cc2F)c1=O,-3.68,,
CCCCCn1c(CCCNC(=O)c2ccccc2OC)nc2ccccc21,2.09,,
Cc1ccc(NC(=O)Cn2cnc3nc4c(cc3c2=O)CCCC4)cc1Cl,-6.55,,
CC(C)Cn1c(=O)c2ccccc2n2c(CCC(=O)N3CCN(c4cccc(Cl)c4)CC3)nnc12,-8.58,,
O=C(CSc1n[nH]c(-c2ccccc2)n1)N1CCCCC1,-1.92,,
O=C(CC1C(=O)N(c2ccccc2)C(=O)N1CCc1cccs1)Nc1ccc(F)cc1 (stereo not drawn),-9.54,,
COc1ccc(Cc2nc3ccc(C(=O)NCc4ccc(OC)cc4OC)cc3o2)cc1,8.22,,
COc1ccccc1NC(=O)c1oc2ccccc2c1NC(=O)C(C)C,-7.07,,
CCOc1ccc(-n2nc3ccc(NC(=O)c4ccc(OC)c(Cl)c4)cc3n2)cc1,9.53,,
Cc1oc(-c2ccccc2F)nc1CN1CCC(C(=O)NCCc2ccc(Cl)cc2)CC1,0.46,,
COc1ccc(NC(=O)c2ccco2)cc1NC(=O)COc1ccc(C)c(C)c1,3.35,,
Cc1ccc(C(=O)N2c3ncnn3C3(CCCCC3)[C@@H]3CCCC[C@@H]32)cc1,-3.66,,
CCOc1ccc(C2CC(=O)c3c([nH]c(C(=O)OCc4ccccc4)c3C)C2)cc1 (stereo not drawn),2.31,,
Cc1oc2ncnc(N3CCOCC3)c2c1C(=O)NCCc1ccccc1,-4.29,,

Compound,"activity change, negative = inhibition [%]",outcome,Potency
CC1=Nc2cc(C(=O)NCc3ccc(C)cc3)ccc2Sc2ccc(Cl)cc21,1.58,,
COC(=O)c1ccccc1NC(=O)C(Cc1ccccc1)N1Cc2ccccc2C1=O (stereo not drawn),,inactive,
Cc1ccc(-n2nc(CO)c(C(=O)NCCc3ccccc3)n2)cc1,-11.4,,
NC1=NC(c2cc(F)cc(F)c2)n2c(nc3ccccc32)N1 (stereo not drawn),1.97,,
COc1ccc(N2CCN(C(=O)c3c(C)oc4nc(C)nc(N5CCCC5)c34)CC2)cc1,-3.22,,
Cc1sc(C2C(C#N)=C(N)N(c3cccc(Cl)c3)C3=C2C(=O)CCC3)cc1CN1CCOCC1 (stereo not drawn),1.36,,
Cc1ccccc1CNC(=O)C(=O)NCC(c1cccs1)S(=O)(=O)c1cccs1 (stereo not drawn),9.59,,
CN(Cc1ccccc1)c1ncnc2onc(-c3ccc(F)cc3)c12,-9.68,,
CCc1ccc(NC(=O)CN2CCSc3ccc(S(=O)(=O)N4CCCC4)cc32)cc1,,inactive,
O=C(c1ccc(Br)cc1)N(Cc1cccs1)c1ccc(F)cc1,3.55,,
COC(=O)c1ccc(Cn2c(SCC(=O)N(C)c3ccccc3)nc3ccccc32)cc1,-5.74,,
COc1ccc(S(=O)(=O)NCCSc2nnnn2-c2ccccc2)cc1,-2.3,,
CCCCOc1ccc(CNC(=O)c2ccc3c(c2)N(C)C(=O)C2CCCCN32)cc1 (stereo not drawn),-2.79,,
Cc1nn(C(=O)c2c(F)cccc2F)c(C)c1S(=O)(=O)N1CCOCC1,-7.86,,
Cc1ccc(CNC(=O)CCNS(=O)(=O)c2ccc3c(c2)oc(=O)n3C)cc1,1.22,,
CSc1ccc(NC(=O)Cn2nnnc2-c2ccccc2F)cc1,0.393,,
COc1ccc(-n2c(=O)c3sc4ccccc4c3n(CC(=O)Nc3cccc(C)c3)c2=O)cc1,3.99,,
O=C(NCc1ccc(Cl)cc1)c1ccc2c(c1)nnn2C1CCCC1,,inactive,
Cc1ccccc1OCc1ccc(-c2nc(C#N)c(N3CCCCC3)o2)o1,-5.61,,
CCOC(=O)c1oc2ccc(S(=O)(=O)n3nc(-c4ccccc4OC)cc3N)cc2c1C,-7.27,,
Cc1c(C)n(Cc2ccc(Cl)cc2)c2ccc(C(=O)NCCc3ccc(S(N)(=O)=O)cc3)cc12,-1.01,,
CCC(=O)N1CCc2cc(S(=O)(=O)NC(CC(C)C)C(=O)NCCc3cccc(C)c3)ccc21 (stereo not drawn),7.21,,
Fc1ccc(-c2nn(-c3ccccc3Cl)c3c2cnc2ccccc23)cc1,-9.02,,
COc1ccc(-n2c(SCC(N)=O)nc3c(oc4ccccc43)c2=O)cc1,5.05,,
C=C(C)C(=O)Nc1cccc(C2=NOC3(C2)C[C@H](C(N)=O)N(C(=O)C(c2ccccc2)c2ccccc2)C3)c1 (stereo partly drawn),,,7.94 µM (active)
COc1ccc(CCNC(=O)c2cn(C)c3ccc(S(=O)(=O)N(C)C4CCCCC4)cc3c2=O)cc1OC,,inactive,
